Laboratory results published in the supplement of paper PMC10849652.
Of roughly 8,800 targets only a part is listed; those with a hit were picked by preference. About 0.5% of all pairs of compound and target were hits. A number with no mark means an inactive call.

What was measured:
Assay in all cases: log2 fold change, soluble protein after heating vs DMSO (PISA); higher = thermal stabilisation; K562 lysate, 10 uM; active = over 0.2 and 3.5 SD of the protein, either way, in both replicates (recomputed)
nilotinib = compound: Cc1cn(-c2cc(NC(=O)c3ccc(C)c(Nc4nccc(-c5cccnc5)n4)c3)cc(C(F)(F)F)c2)cn1 [nilotinib]
In short: (§1)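 A 30 min treatment with 10 μM compound was applied to crude K562 extract at 1 mg/mL protein in PBS pH 7.4 with 1 mM MgCl2. Heating for 3 min spanned 48°C-58°C, after which aliquots were pooled, adjusted to 0.5% NP-40 at 4°C and spun at 21,000xg for 90 min. TMTpro 16plex LC-MS/MS of the supernatant, with channel sums equalised, gave values recorded as log-two fold change in thermal stability against solvent controls, from duplicates.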

[1] = compound: Cc1nc(Nc2n[nH]c3c2CN(C(=O)N[C@H](CN(C)C)c2ccccc2)C3(C)C)c2sccc2n1
In short: as §1

dasatinib = compound: Cc1nc(Nc2ncc(C(=O)Nc3c(C)cccc3Cl)s2)cc(N2CCN(CCO)CC2)n1 [dasatinib]
In short: as §1

[2] = compound: Cc1ncc(-c2ccnc(Nc3ccc(S(C)(=O)=O)cc3)n2)n1C(C)C
In short: as §1

[3] = compound: Cn1cc(-c2ccc3c(c2)CCN3C(=O)Cc2cccc(C(F)(F)F)c2)c2c(N)ncnc21
In short: as §1

quisinostat = compound: Cn1cc(CNCC2CCN(c3ncc(C(=O)NO)cn3)CC2)c2ccccc21 [quisinostat]
In short: as §1

tipifarnib = compound: Cn1cncc1[C@@](N)(c1ccc(Cl)cc1)c1ccc2c(c1)c(-c1cccc(Cl)c1)cc(=O)n2C [tipifarnib]
In short: as §1

[4] = compound: NC(=O)Nc1cc(-c2cccc(F)c2)sc1C(=O)N[C@H]1CCCNC1
In short: as §1

[5] = compound: NC(=O)c1cnc(N[C@@H]2CCCC[C@@H]2N)nc1Nc1cccc(-n2nccn2)c1
In short: as §1

[6] = compound: NC1(c2ccc(-c3nc4ccn5c(=O)[nH]nc5c4cc3-c3ccccc3)cc2)CCC1
In short: as §1

Chain of UniProt O60927 (O60927 whole entry, looked up): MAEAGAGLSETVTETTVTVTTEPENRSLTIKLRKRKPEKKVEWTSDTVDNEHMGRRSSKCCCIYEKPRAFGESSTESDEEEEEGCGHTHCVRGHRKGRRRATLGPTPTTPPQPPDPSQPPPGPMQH
Chain of UniProt P42356 (P42356 whole entry, looked up): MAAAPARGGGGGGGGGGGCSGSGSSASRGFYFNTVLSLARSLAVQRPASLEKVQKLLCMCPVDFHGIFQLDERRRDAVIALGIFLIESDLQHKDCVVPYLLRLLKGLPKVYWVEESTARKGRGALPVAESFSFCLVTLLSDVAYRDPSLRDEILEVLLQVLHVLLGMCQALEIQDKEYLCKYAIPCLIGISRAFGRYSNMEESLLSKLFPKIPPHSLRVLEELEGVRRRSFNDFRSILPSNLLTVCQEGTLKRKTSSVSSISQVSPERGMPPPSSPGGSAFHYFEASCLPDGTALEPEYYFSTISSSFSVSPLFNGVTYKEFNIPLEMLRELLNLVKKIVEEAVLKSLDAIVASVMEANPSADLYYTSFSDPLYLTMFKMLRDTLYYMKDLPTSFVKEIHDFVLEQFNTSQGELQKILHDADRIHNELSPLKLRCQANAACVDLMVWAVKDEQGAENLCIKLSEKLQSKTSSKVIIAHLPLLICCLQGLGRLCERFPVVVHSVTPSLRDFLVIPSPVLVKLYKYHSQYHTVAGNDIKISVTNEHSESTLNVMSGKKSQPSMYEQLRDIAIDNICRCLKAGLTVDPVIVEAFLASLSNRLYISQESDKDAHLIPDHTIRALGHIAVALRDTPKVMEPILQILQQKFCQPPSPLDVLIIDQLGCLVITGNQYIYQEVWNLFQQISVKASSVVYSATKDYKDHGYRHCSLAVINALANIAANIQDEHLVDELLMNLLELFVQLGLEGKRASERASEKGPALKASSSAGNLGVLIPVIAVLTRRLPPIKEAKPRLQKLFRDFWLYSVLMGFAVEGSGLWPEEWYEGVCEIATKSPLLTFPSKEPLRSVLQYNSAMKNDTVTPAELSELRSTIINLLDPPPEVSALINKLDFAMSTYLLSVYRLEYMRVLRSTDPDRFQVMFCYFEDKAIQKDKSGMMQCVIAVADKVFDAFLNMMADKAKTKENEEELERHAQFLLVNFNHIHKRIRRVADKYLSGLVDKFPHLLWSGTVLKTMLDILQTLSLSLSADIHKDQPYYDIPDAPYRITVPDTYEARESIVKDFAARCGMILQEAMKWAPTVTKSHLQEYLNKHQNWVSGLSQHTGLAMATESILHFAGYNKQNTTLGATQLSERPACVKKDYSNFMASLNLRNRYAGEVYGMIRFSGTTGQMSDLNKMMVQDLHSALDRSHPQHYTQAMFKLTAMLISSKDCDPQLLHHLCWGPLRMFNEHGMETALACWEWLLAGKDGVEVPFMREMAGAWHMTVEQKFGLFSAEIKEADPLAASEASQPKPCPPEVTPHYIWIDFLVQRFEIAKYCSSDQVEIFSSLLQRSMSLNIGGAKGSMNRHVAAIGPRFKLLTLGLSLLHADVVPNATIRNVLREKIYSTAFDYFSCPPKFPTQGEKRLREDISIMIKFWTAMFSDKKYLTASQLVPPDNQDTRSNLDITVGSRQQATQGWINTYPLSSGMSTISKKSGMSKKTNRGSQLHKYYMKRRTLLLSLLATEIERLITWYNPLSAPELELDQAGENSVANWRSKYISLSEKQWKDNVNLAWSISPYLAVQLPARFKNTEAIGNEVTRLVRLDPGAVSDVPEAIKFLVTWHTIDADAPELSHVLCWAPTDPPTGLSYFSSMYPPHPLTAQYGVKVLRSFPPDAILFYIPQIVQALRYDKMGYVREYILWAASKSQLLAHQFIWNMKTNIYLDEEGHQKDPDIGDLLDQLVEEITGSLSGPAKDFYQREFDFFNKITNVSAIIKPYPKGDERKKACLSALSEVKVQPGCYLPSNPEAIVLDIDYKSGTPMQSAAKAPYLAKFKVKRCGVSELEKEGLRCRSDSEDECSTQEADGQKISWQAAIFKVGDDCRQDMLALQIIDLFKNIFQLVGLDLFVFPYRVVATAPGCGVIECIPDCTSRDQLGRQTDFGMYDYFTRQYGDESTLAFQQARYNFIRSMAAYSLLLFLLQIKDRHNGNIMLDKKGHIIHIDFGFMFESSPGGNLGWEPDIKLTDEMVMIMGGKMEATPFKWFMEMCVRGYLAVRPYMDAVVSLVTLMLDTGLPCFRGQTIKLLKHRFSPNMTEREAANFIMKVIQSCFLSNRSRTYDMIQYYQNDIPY
Chain of UniProt Q9Y446 (Q9Y446 whole entry, looked up): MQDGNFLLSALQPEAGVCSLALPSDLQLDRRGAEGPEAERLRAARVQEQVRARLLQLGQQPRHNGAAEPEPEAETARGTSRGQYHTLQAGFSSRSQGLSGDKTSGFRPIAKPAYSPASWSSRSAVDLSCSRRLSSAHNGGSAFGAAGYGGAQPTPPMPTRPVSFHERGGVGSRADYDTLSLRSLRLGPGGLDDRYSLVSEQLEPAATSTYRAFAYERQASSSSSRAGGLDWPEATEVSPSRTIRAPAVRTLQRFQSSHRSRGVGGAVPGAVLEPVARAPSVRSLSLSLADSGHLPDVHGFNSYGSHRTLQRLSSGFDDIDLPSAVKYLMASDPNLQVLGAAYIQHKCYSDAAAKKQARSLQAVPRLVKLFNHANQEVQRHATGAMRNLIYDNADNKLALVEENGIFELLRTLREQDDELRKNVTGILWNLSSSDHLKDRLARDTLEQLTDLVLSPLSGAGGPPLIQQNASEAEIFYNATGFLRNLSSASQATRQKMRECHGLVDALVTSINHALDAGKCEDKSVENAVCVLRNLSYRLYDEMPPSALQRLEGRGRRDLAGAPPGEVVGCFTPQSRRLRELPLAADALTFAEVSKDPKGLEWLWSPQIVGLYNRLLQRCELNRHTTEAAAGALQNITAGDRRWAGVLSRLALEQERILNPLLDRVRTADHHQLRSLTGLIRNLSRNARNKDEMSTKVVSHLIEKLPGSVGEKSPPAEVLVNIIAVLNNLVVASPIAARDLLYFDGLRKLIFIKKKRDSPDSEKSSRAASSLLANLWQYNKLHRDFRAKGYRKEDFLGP
Chain of UniProt Q16816 (Q16816 whole entry, looked up): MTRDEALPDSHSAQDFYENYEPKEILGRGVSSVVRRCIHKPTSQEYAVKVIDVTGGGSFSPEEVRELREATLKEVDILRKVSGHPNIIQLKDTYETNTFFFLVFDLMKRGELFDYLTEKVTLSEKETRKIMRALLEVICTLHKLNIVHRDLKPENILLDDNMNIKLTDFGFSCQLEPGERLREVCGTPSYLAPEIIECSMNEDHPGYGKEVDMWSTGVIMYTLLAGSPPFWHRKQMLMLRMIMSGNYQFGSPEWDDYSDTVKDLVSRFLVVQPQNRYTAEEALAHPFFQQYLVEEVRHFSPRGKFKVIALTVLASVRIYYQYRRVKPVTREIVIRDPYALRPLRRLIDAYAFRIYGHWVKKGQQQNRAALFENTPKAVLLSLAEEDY
Chain of UniProt Q13442 (Q13442 whole entry, looked up): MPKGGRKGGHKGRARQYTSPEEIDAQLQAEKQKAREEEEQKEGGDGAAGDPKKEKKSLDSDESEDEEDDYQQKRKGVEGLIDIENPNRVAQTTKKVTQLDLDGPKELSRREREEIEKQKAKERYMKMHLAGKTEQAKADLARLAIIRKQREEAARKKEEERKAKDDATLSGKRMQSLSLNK
Chain of UniProt P0C869 (P0C869 whole entry, looked up): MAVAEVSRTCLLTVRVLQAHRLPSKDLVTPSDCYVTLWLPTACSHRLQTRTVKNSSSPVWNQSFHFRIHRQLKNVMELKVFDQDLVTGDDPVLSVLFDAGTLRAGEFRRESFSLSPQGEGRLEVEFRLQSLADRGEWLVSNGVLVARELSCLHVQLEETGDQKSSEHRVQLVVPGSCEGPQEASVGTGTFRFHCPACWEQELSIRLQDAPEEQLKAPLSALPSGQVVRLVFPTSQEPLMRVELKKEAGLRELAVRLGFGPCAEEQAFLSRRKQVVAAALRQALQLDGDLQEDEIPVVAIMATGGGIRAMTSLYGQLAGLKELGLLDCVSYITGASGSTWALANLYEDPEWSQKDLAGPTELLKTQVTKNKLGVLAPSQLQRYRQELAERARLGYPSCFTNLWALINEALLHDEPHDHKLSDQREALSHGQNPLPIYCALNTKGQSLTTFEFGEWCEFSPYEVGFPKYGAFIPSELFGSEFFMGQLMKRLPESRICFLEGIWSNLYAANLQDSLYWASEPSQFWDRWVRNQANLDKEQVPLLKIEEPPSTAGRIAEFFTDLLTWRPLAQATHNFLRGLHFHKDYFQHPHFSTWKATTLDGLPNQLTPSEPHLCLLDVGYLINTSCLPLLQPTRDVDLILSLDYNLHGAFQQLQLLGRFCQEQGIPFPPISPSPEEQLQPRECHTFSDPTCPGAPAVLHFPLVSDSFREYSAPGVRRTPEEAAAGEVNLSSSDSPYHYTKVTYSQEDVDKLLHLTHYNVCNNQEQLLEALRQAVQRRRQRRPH
Chain of UniProt P06454 (P06454 whole entry, looked up): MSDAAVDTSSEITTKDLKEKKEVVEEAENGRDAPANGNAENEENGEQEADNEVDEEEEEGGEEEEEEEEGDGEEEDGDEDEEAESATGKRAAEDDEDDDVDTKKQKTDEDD
Chain of UniProt Q9BTU6 (Q9BTU6 whole entry, looked up): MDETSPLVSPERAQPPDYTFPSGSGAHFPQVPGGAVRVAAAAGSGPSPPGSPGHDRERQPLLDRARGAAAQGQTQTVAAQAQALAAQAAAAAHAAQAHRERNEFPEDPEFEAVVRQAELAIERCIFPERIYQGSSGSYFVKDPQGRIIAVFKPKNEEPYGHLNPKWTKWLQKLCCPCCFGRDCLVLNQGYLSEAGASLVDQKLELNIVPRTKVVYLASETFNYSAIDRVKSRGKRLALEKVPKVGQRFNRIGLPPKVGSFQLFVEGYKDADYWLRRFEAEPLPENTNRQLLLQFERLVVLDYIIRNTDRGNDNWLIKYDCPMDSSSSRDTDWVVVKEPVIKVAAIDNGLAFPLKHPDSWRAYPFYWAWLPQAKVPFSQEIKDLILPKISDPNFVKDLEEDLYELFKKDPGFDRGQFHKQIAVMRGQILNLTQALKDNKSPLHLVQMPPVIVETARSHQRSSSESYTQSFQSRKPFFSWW

| Target | log2 fold change (nilotinib) | log2 fold change [1] | log2 fold change (dasatinib) | log2 fold change [2] | log2 fold change [3] | log2 fold change (quisinostat) | log2 fold change (tipifarnib) | log2 fold change [4] | log2 fold change [5] | log2 fold change [6] |
| --- | --- | --- | --- | --- | --- | --- | --- | --- | --- | --- |
| PDAP1 (UniProt Q13442) | 0 | 0.002 | 0.066 | -0.01 | -0.009 | 0.013 | 0.044 | 0.017 | -0.016 | -0.032 |
| PI4K2A (UniProt Q9BTU6) | 0.009 | 0.03 | -0.036 | 0.207 (active) | -0.024 | 0.01 | -0.064 | 0.071 | 0.49 (active) | -0.004 |
| PTGS1 isoform 6 (UniProt P23219) | 0.021 | 0.058 | 0.034 | 0.043 | 0.053 | -0.04 | -0.039 | 0.022 | -0.008 | 0.001 |
| PLXNB2 (UniProt O15031) | -0.052 | 0.019 | -0.036 | 0.013 | 0.003 | 0.016 | -0.017 | 0.042 | -0.024 | -0.006 |
| PREP (UniProt P48147) | 0 | -0.014 | -0.026 | -0.002 | 0.007 | 0.008 | 0.023 | 0.011 | 0.006 | -0.005 |
| PLA2G4B isoform 6 (UniProt P0C869) | -0.177 | 0.259 | -0.1 | -0.326 | -0.047 | -0.671 (active) | 0.022 | 0.158 | 0.006 | -0.073 |
| PPP1R11 (UniProt O60927) | -0.03 | 0.035 | -0.051 | 0.074 | -0.055 | -0.131 | -0.001 | 0.01 | -0.067 | 0.078 |
| PPP1R8 (UniProt Q12972) | 0.004 | -0.011 | 0.03 | 0.034 | 0.025 | -0.023 | 0.013 | -0.007 | 0.01 | -0.024 |
| PHKG1 isoform 2 (UniProt Q16816) | -0.049 | 1.01 (active) | -0.124 | -0.204 | -0.021 | -0.151 | -0.007 | 1.31 (active) | 0.043 | -0.181 |
| PDCD6IP (UniProt Q8WUM4) | 0.059 | -0.045 | -0.023 | -0.006 | 0.049 | 0.001 | 0.06 | 0 | -0.058 | -0.032 |
| PFKFB3 isoform 4 (UniProt Q16875) | 0.018 | -0.023 | -0.088 | -0.021 | 0.075 | -0.012 | 0.01 | -0.025 | -0.192 | -0.001 |
| PKP3 isoform 2 (UniProt Q9Y446) | -0.034 | -0.021 | 0 | -0.039 | -0.001 | -0.012 | 0.007 | -0.051 | -0.021 | 0.02 |
| PIK3R2 (UniProt O00459) | 0.007 | -0.006 | -0.023 | 0.003 | -0.008 | -0.04 | -0.001 | 0.031 | 0.017 | 0.263 |
| PTMA (UniProt P06454) | 0.008 | -0.046 | 0.056 | 0.019 | -0.025 | 0.047 | 0.045 | 0.017 | 0.032 | -0.006 |
| PI4KA (UniProt P42356) | -0.025 | 0.055 | -0.098 | 0.015 | 0.043 | -0.076 | -0.031 | 0.041 | 0.003 | 0.019 |
